The values below come from ChEMBL document CHEMBL3988442, “University of Dundee, Small-Polar-MMV Screening Library” (2021).

Entries with a potency or affinity are not part of this list.

Protein translocase subunit SecA (Escherichia coli (strain K12)), sequence (P10408 whole entry): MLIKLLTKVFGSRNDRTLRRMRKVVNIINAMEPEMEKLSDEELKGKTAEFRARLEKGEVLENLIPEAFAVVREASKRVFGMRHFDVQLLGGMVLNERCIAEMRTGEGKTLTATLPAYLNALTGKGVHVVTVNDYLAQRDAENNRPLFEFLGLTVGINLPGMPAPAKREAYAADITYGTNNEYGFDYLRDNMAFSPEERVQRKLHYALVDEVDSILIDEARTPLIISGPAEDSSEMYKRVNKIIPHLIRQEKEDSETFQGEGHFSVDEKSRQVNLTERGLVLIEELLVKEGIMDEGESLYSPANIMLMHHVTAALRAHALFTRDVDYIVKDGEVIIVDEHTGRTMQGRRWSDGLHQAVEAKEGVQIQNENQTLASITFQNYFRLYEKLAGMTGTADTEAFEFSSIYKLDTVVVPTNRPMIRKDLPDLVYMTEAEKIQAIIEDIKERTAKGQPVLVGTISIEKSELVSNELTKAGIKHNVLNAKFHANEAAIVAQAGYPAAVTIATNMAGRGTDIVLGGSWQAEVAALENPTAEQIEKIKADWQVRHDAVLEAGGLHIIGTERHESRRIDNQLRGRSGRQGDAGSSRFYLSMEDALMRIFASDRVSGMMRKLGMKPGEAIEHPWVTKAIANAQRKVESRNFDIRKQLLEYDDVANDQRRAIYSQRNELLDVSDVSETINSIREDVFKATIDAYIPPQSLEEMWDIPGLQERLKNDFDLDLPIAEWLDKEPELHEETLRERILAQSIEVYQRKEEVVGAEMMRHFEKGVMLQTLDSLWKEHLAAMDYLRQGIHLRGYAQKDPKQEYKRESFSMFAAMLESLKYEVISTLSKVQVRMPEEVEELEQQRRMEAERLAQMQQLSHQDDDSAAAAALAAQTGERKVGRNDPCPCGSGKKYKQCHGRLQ

This test addresses Protein translocase subunit SecA (Escherichia coli (strain K12)) (UniProt P10408). In words: Assay to Identify E. coli SecA ATPase Inhibitors. The test is classed as functional. Set-up: scale not given: direction of the effect not stated beside the values. The settings on record: 30 µM.
Take `Cc1ccc2c(c1)CN(C(=O)C1CCCCC1)C(CN(C)C)CO2` (stereo not given): the Percent Effect was -4.37%.

Consider `O=C(O)c1cc2c(nc1O)CC(c1cccs1)CC2=O` (stereo not given), for which the Percent Effect is -5.09%. Under `Cc1nc(N2CCCC2)nc2c1CCN(C(=O)C1CCCC1)CC2` stands -2.37%; under `Cc1ccc(CC(=O)NCCCNS(C)(=O)=O)cc1`, -0.957%; under `CSCC(CCO)NC(=O)Nc1cc(C)ccc1C` (stereo not given), -3.37%. Under `COC(=O)c1sccc1S(=O)(=O)N1CCC(Oc2ncccc2Cl)CC1` stands -6.92%. For the molecule `Cc1cc(-c2cnn(CCNC(=O)C3CCCO3)c2C2CC2)on1` (stereo not given), the Percent Effect was -5.64%.

With `Cc1ccc(NS(=O)(=O)CC2=NC(=O)n3cccc3C2=O)cc1`, the Percent Effect is -4.7%.

Consider `CCS(=O)(=O)N1CCc2ccc(NC(=O)Nc3ccc(F)cc3F)cc21`, for which the Percent Effect is -3.73%. For `Cc1csc(C2CCCN(C(=O)c3cnc[nH]3)C2)n1` (stereo not given), the Percent Effect is -3.16%. For `O=C(c1ccc[nH]1)N1CCc2c(COCC3CC3)cncc2C1`, the Percent Effect worked out at 0.487%. Under `CC(C)c1nn(C)c(N(C)C)c1CNCc1ccccc1CN(C)C` stands -0.693%; under `c1ccc(-c2noc(CN3CCC(c4ccn[nH]4)CC3)n2)cc1`, 1.64%. Under `Cc1ccc(C)c(NC(=O)N(C)Cc2cnn(C)c2)c1` stands -3.08%. Under `COc1ccc(CN(Cc2cncn2C)CC2CCCO2)cc1OC` (stereo not given) stands -3.49%; under `CN(C)C(=O)CC1CC2(CCN(C(=O)N(C)C)CC2)Oc2ccccc21` (stereo not given), -2.94%. Turning to `Cc1noc(C)c1C(=O)NCC(C)N(C)C` (stereo not given), the Percent Effect worked out at 1.71%. Under `COc1ccc2c(c1)CC(NC(=O)NCc1cccs1)CO2` (stereo not given) stands 2.24%; under `Cc1cc(C)n(CC2CCCN2C(=O)c2ccc3c(c2)nnn3C)n1` (stereo not given), -3.73%. For `O=C1[C@@H]2CCN(Cc3ccoc3)C[C@@H]2OCCN1Cc1cccnc1`, the Percent Effect was -4.73%.

As to `CCc1nnc(CN(C)c2nc(C(C)C)nc3c2cnn3C)o1`, the Percent Effect worked out at 3.23%. Under `CCOC(=O)NC(CNC(=O)CCc1ccccn1)CC(C)C` (stereo not given) stands -7.25%. Regarding `CC(C)c1nn(C)c(N(C)C)c1CNCCC(=O)NC1CCCC1`, the Percent Effect is -6.71%. With `Cc1cnn(CC2CCCN2C(=O)c2cnc3n[nH]c(C)c3c2)c1` (stereo not given), the Percent Effect is -6.55%. On to `O=C(c1ccnnc1)N1C[C@H]2CCC[C@@]2(COCC2CCOCC2)C1`, for which the Percent Effect was -1.23%.

Take `Cc1nccn1CC1CCCN1S(=O)(=O)Cc1ccccc1` (stereo not given): the Percent Effect was -4.51%. As for `CC(C)c1n[nH]c(C2CN(C(=O)CCn3ccccc3=O)CCO2)n1` (stereo not given), the Percent Effect was -3.88%. In the case of `Cc1ccc(C(NC(=O)CC2CCN(C(C)C)CC2)C(=O)O)cc1` (stereo not given), the Percent Effect was -4.94%. On to `c1ccc(-c2nnn3c2COC(CNCC2CCOCC2)C3)cc1` (stereo not given), for which the Percent Effect is -4.05%. Under `O=C(c1cncc(N2CCC3(CCNCC3)CC2)n1)N1CCCC1` stands -4.3%; under `Cc1cc(NC(=O)NCCc2cccs2)n(C)n1`, 0.534%. In the case of `Cc1nc(-c2ccco2)ccc1C(=O)N1CCCC1Cn1cccn1` (stereo not given), the Percent Effect was -2.79%. Regarding `CCOCC1CN(C(=O)CS(C)(=O)=O)Cc2cnn(C)c21` (stereo not given), the Percent Effect was -1.67%. Under `O=C1CC(c2ccccc2F)c2c(n3ccsc3nc2=O)N1` (stereo not given) stands -2.59%; under `O=C(c1cccnc1-n1cccn1)N1CCN(CC2CC2)CC1`, -4.46%.

`COc1cc(C(=O)N(Cc2cnn(C)c2)C(C)C)ccc1OCC(N)=O`: the Percent Effect is -7.3%. `Cc1nn(C)c(C)c1C1CCCN1CC(=O)NC(C1CC1)C1CC1` (stereo not given): the Percent Effect was -3.47%.

In the case of `Cc1nc(C2CCCN(C(=O)c3cccc4c3OCO4)C2)no1` (stereo not given), the Percent Effect is -0.923%. Under `COCCNC(=O)C(C)n1cc(Br)cn1` (stereo not given) stands -3.71%; under `Cc1nc(CN2CCOC(c3nc(C(C)C)n[nH]3)C2)oc1C` (stereo not given), -1.29%.
